Laboratory results: paper PMC10726135, “HNF4α isoforms regulate the circadian balance between carbohydrate and lipid metabolism in the liver”
Over roughly 18,000 sequences, “log2 normalized intensity” has its median near 0.36; the highest 2% begin near 7.3. The list comes from a sample in which the highest values are over-represented; it also holds similar and randomly drawn sequences.

Biological target: T1, HNF4alpha8 (COS-7 nuclear extract) (Homo sapiens, UniProt P41235-5 1-452)
T1 sequence: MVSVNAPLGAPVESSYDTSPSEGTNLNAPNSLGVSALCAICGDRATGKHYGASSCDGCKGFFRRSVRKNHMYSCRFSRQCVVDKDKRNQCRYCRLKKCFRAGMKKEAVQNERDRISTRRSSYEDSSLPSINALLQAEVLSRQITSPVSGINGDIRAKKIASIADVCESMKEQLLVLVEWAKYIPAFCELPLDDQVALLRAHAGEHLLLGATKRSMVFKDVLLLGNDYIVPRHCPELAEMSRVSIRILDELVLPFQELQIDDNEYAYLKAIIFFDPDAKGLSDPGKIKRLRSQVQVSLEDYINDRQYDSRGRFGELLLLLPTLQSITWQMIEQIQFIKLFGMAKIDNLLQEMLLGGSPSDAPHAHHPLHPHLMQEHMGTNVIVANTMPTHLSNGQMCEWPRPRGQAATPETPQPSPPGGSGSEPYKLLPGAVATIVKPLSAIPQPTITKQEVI
Test: protein-binding microarray; COS-7 nuclear extract on double-stranded Agilent 4x180k PBM; binding buffer, salt, pH and temperature not given in the material; high values mean tight binding
Settings: chain copies: 2; label: 3' end of strand 1 on the slide; dsDNA, one strand shown
How it was run: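 A custom Agilent SurePrint G3 4x180k array, spotted in quadruplicate with ~44,000 test sequences as ~60-nt oligonucleotides made double-stranded, was incubated with nuclear extracts. The extracts came from COS-7 cells transiently transfected by CaPO4 with a human HNF4α isoform expression vector. Bound HNF4α was imaged on an Agilent G2565CA scanner at 2-µm resolution, and the binding signal was taken as Agilent software's background-corrected, normalized gProcessedSignal.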

| Sequence | binding signal [log2 normalized intensity] |
| --- | --- |
| AATTCCAGTTTGGACTTTGATCCTGATGACGCCTAGGGAGATTAGAGTATCGGTCGA | 10 |
| GACCTTTGAACACCACAAGTTTGAACTGCAGCCTAGGGAGATTAGAGTATCGGTCGA | 5.65 |
| CTTTGGACTTTTGAACTAAGGCTGGAATGAGCCTAGGGAGATTAGAGTATCGGTCGA | 3.69 |
| GCAGTTTAGAGAAAGGGTCAAAGGTTAAGCGCCTAGGGAGATTAGAGTATCGGTCGA | 9.04 |
| AGTCTGGAGGGGTGCGAAGGTCGAGGCCAGGCCTAGGGAGATTAGAGTATCGGTCGA | 3.39 |
| GAGGTTCCTGGAACTCTGACCTTTGCCCCCGCCTAGGGAGATTAGAGTATCGGTCGA | 10.3 |
| CATACCAGGTGTAAAGTCTGGCATACAGGGGCCTAGGGAGATTAGAGTATCGGTCGA | 0.00259 |
| AGGTGACCTTTGCTCCGGTTCCCAATAAGTGCCTAGGGAGATTAGAGTATCGGTCGA | 5.71 |
| GCGTAGCCCAAAGGTCAGTCTGCAGCTAATGCCTAGGGAGATTAGAGTATCGGTCGA | 3.36 |
| TTTAGGCAGTTTTTGATCAAGGAGGACTTTGCCTAGGGAGATTAGAGTATCGGTCGA | 4.55 |
| GACACTTCCAGCCAAACCAGGTCATGCATTGCCTAGGGAGATTAGAGTATCGGTCGA | 0.387 |
| CTGCCCAGACCTTATCTTGCATTTCTTCAGGCCTAGGGAGATTAGAGTATCGGTCGA | 0.246 |
| AACCAAGATAGTGACGGAGGTGACCTTTGGGCCTAGGGAGATTAGAGTATCGGTCGA | 7.34 |
| GGAACCCCACCCCCACGCCCCCCAGCGGAAGCCTAGGGAGATTAGAGTATCGGTCGA | 7.38 |
| GTTTGCATTTTAACCTTTGGCTGGTAGAGCGCCTAGGGAGATTAGAGTATCGGTCGA | 4.17 |
| GGTGGACTTTGGCCGTGAAGCCGTCCTGTCGCCTAGGGAGATTAGAGTATCGGTCGA | 5.87 |
| TACTCATGTGGTCCTAAGACTAACCTTTGAGCCTAGGGAGATTAGAGTATCGGTCGA | 7.11 |
| ATTGGCTTGGCTGTGTCCCTTGACCAAAGGGCCTAGGGAGATTAGAGTATCGGTCGA | 2.62 |
| GGAGGGAACAGCAAGACTTTGGCCCTGCAGGCCTAGGGAGATTAGAGTATCGGTCGA | 0.278 |
| TTGCTTAAGCATAGCAAAAGTGACCTTTGCGCCTAGGGAGATTAGAGTATCGGTCGA | 9.23 |
| TGGGCTCCTGCCTTGGAGAAGTGAACTTTGGCCTAGGGAGATTAGAGTATCGGTCGA | 5.62 |
| GACCTTTGGACTTGATAGAGTTTAAGTCTTGCCTAGGGAGATTAGAGTATCGGTCGA | 7.2 |
| GGAGAGGATGGGGACAAAGGTCAAGAAAGCGCCTAGGGAGATTAGAGTATCGGTCGA | 6.33 |
| AGAGGGGGTTTGTTTTTTGCCCTTTGTACCGCCTAGGGAGATTAGAGTATCGGTCGA | 8.63 |
| TTTCTGTTTGTCTTACTGTGTTGTCGTATTGCCTAGGGAGATTAGAGTATCGGTCGA | 2.11 |
| AAATCCCCGCCTTTGACACAGGCGACCTTCGCCTAGGGAGATTAGAGTATCGGTCGA | 4.58 |
| CCTTACCTCCATTAACTAACCTTTGAACCAGCCTAGGGAGATTAGAGTATCGGTCGA | 7.58 |

| Sequence | binding signal [log2 normalized intensity] |
| --- | --- |
| GTAGAGACCTGTCTTCCTGGTGACCTTTGTGCCTAGGGAGATTAGAGTATCGGTCGA | 7.95 |
| TAGACTTTGGACCTGGCCTGCGGGGTCAGGGCCTAGGGAGATTAGAGTATCGGTCGA | 6.35 |
| TCCTGAGTGATTGTAGTGTCATTGTTATTTGCCTAGGGAGATTAGAGTATCGGTCGA | 1.98 |
| TGTTTGAGTTCCAAAGTCCATGTTCATAACGCCTAGGGAGATTAGAGTATCGGTCGA | 5.66 |
| TGAGACTTTCCTGTTGGGGAGCAAAGGTTAGCCTAGGGAGATTAGAGTATCGGTCGA | 6.1 |
| CTTGGGGGAGGAGGGCAACCTTTGAACTGGGCCTAGGGAGATTAGAGTATCGGTCGA | 6.02 |
| ACTTTGCCCTTTTTTTCTCTCCCCTTTTAAGCCTAGGGAGATTAGAGTATCGGTCGA | 2.63 |
| CTTCCAGTCCACAGTCCAGTGACTATCTGCGCCTAGGGAGATTAGAGTATCGGTCGA | 1.02 |
| CAGGAGTCGGGAGGTAGGGGTGGCGGGTTGGCCTAGGGAGATTAGAGTATCGGTCGA | 0.403 |
| GAGACTTTGGACTTTGGACTTGGGACTTTCGCCTAGGGAGATTAGAGTATCGGTCGA | 9.81 |
| AATTCCTTTCAAACTGTATTGCTCAATGTCGCCTAGGGAGATTAGAGTATCGGTCGA | 0.181 |
| TGCACTTTACGTAAGATAAGGTGAACATACGCCTAGGGAGATTAGAGTATCGGTCGA | 1.09 |
| AACATGGACTTTGTTGTTTGCCTCTGAAAAGCCTAGGGAGATTAGAGTATCGGTCGA | 2.8 |
| TTTTCCTTTGTTGGTTTTGCCCGAGGTCTGGCCTAGGGAGATTAGAGTATCGGTCGA | 1.89 |
| AGGCCCTCGGCATCATGCCCTTTGGCCCCCGCCTAGGGAGATTAGAGTATCGGTCGA | 7.71 |
| GTGTCATTGTTATTTACGGTGGGCACCTCAGCCTAGGGAGATTAGAGTATCGGTCGA | 0.235 |
| AGGCAAAGGTGTCAGGACCTTTCTTTATGGGCCTAGGGAGATTAGAGTATCGGTCGA | 0.451 |
| CAATCCTGGAGAAGGAGCACCAATGACCTTGCCTAGGGAGATTAGAGTATCGGTCGA | 4.02 |
| TAGTTAGAGTCACTGATAAGTCTGCTTGCCGCCTAGGGAGATTAGAGTATCGGTCGA | -0.858 |
| GATGTTTAGCTATCAGTGTTGACCTCTGGAGCCTAGGGAGATTAGAGTATCGGTCGA | 6.06 |
| TTTGATGGACATTGCTGGTGGTGGTAGATCGCCTAGGGAGATTAGAGTATCGGTCGA | 1.45 |
| CTACTACTTGACCTTTGAAACATATCCAGAGCCTAGGGAGATTAGAGTATCGGTCGA | 6.31 |
| TGCCCTATGTCCTCCAGCTCTTGGGGAACAGCCTAGGGAGATTAGAGTATCGGTCGA | 0.218 |
| TCTACTCCCTGTTCTTACACCTGCTCCCCTGCCTAGGGAGATTAGAGTATCGGTCGA | 2.97 |
| CACGTGCAAAGTACAAAGTACAGAGATGGCGCCTAGGGAGATTAGAGTATCGGTCGA | 3.78 |
| AGGGATTGTTTAGGTACAAAGTCCATTGGAGCCTAGGGAGATTAGAGTATCGGTCGA | 8.46 |
| CAACTGACATCTGGAAATGTTTGTAGGGACGCCTAGGGAGATTAGAGTATCGGTCGA | 0.67 |
